Measurements published in PubChem BioAssay AID434989 (The Scripps Research Institute Molecular Screening Center, 2010).
The whole screen tested about 330,000 compounds, of which about 1,400 (0.42%) were called active. The sample holds actives, similar compounds and a random draw of the others, so the mix is not that of the screen.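 How the source made its calls: active means inhibition above its plate's threshold, mean inhibition of all tested compounds on the plate plus 3 SD (cut at about 37% in these data); inactive means the rest.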

Each compound was assayed against Orexin/Hypocretin receptor type 1 (Homo sapiens) (UniProt O43613) (assay: blockers of orexin-A calcium signaling via HCRTR1 – fluorescence, CHO/OX1R cells, Fluo-8 calcium, primary screen (AID 434989;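 further: 0% = orexin A challenge wells and 100% = SB-334867-A antagonist wells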)). Details: Fluo-8 calcium fluorescence, at 5 µM, hits give high values.
Sequence of Orexin/Hypocretin receptor type 1 (Homo sapiens) (O43613 whole entry, looked up): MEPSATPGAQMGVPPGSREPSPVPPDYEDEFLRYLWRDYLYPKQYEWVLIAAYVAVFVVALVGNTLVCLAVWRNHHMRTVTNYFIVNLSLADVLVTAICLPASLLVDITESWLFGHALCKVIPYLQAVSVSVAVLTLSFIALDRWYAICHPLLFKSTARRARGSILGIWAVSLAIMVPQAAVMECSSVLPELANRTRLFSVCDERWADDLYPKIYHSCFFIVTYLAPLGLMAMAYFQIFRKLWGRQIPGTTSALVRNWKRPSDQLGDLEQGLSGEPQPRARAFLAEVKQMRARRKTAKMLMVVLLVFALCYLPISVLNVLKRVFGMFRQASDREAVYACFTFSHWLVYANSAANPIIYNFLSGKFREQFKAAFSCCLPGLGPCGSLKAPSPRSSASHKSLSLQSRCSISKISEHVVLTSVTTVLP
`O=C(NC(=S)Nc1ccc(Br)cc1F)C1CCCCC1` was tested, and the inhibition was 0.61% (inactive). With `CCOC(=O)/C=c1\s/c(=C\c2ccc(C#N)cc2)c(=O)n1CC(=O)Nc1cccc(C)c1C` the inhibition was 1.96% (inactive). With `Cc1cccc(OCC(=O)NC(=S)Nc2ccccc2N2CCOCC2)c1` the inhibition was -22.4% (inactive). In the case of `COC(=O)c1ccc(C)c(NC(=O)Cn2c(C)csc2=O)c1`, the inhibition is reported as -20% (inactive). `Cc1cc(-c2ccc(C)c(S(=O)(=O)NC(C)Cc3ccco3)c2)on1` (stereo unspecified) was tested, and the inhibition was 59.1% (active). For `COc1ccc(-c2sc3ccc(OC)cc3c2C#Cc2ccccn2)cc1`, the inhibition was -20.1% (inactive). For `Cc1ccc(N2C(=O)N3[C@@H]4c5ccccc5OC[C@@H]4[C@@H](c4ccccc4)[C@@]3(C)C2=O)cc1`, the inhibition was -30.9% (inactive). For `CCN(CC)c1ccc(/C=N/NC(=O)CNC(=O)c2cccnc2)cc1`, the inhibition was -5.59% (inactive). In the case of `CN1C(=O)c2cccc3c(N)ccc(c23)C1=O`, the inhibition is reported as 41.1% (active). `CC(=O)N1CCCc2cc(S(=O)(=O)N3CCCC(C(=O)NCc4ccc(Cl)cc4)C3)ccc21` (stereo unspecified) was tested, and the inhibition was -22.5% (inactive). `Cc1ccc(S(=O)(=O)NC[C@H]2O[C@@H](n3cnc4c(N)ncnc43)[C@H](O)[C@@H]2O)s1` was tested, and the inhibition was -0.44% (inactive). For `CN[C@H](C(=O)NC[C@H]1O[C@@H](n2cnc3c(N)ncnc32)[C@H](O)[C@@H]1O)[C@@H](C)OCc1ccccc1`, the inhibition was -13.1% (inactive). `CC(=O)c1ccc(-c2ccc(Cn3c(C)nc4cc(N)c(C)nc43)cc2)cc1` was tested, and the inhibition was -25.1% (inactive). `C=CCn1c(SCC(=O)NCc2ccccc2)nnc1-c1cc(Br)ccc1O` was tested, and the inhibition was -7.43% (inactive). With `O=c1c2ccccc2nc2n1C(CSCc1cccc(C(F)(F)F)c1)CS2` (stereo unspecified) the inhibition was 45.5% (active). `Cc1ccc(C)c(N2CCN(C(=O)CCc3nc(-c4cccc(C(F)(F)F)c4)no3)CC2)c1` was tested, and the inhibition was -15.5% (inactive). With `CC(=O)NC(Cc1c[nH]c2ccccc12)C(=O)O` (stereo unspecified) the inhibition was -1.34% (inactive). In the case of `c1ccc(-c2cc(-c3ccccc3)[nH]n2)cc1`, the inhibition is reported as -9.86% (inactive). For `O=C(Nc1nccs1)C1CCCN1S(=O)(=O)c1cccc2cccnc12` (stereo unspecified), the inhibition was -11.2% (inactive). `CC1CCCCC1NC(=O)Cn1c(=O)cnc2ccccc21` (stereo unspecified) was tested, and the inhibition was -6.73% (inactive). With `O=C(Cc1ccc(Cl)c(Cl)c1)Nc1ccc(SC(F)F)cc1` the inhibition was -12.3% (inactive). With `C=CC[C@H](CC(=O)OC(C)(C)C)C(=O)OC[C@H]1CCCN1C(=O)[C@H](CC=C)CC(=O)N(CCO)Cc1ccccc1` the inhibition was -15.6% (inactive). With `O=C(NC(Nc1nc2ccc([N+](=O)[O-])cc2s1)(C(F)(F)F)C(F)(F)F)c1ccccc1` the inhibition was 59.4% (active). For `Cc1cc(N2CCCC2=O)cc(C)c1S(N)(=O)=O`, the inhibition was 44.7% (active). `CCCN(CC(=O)Nc1ccccc1OC)C(=O)CCC(=O)c1ccc(F)cc1` was tested, and the inhibition was 44.7% (active). With `CCCSc1ccc([C@H]2N[C@@](Cc3ccccc3)(C(=O)OC)[C@H]3C(=O)N(C)C(=O)[C@@H]23)cc1` the inhibition was -27.9% (inactive). With `CC(C)n1cnc2c(NCc3ccccc3)cc(N[C@@H](CO)Cc3ccccc3)cc21` the inhibition was -6.91% (inactive). With `CCN(C[C@H]1N[C@@](CC)(C(=O)OC)[C@H]2C(=O)N(Cc3ccccc3)C(=O)[C@@H]12)S(=O)(=O)c1ccccc1` the inhibition was -23.9% (inactive). With `O=C(c1cc(COc2ccc(F)c(F)c2)on1)N1CCOCC1` the inhibition was -5.38% (inactive). `Cc1ccc(NC(=O)COc2ccc(-n3ccnc3)cc2)cc1Cl` was tested, and the inhibition was 49.1% (active). With `CCCCNS(=O)(=O)CCNCc1ccccc1OC` the inhibition was -14.5% (inactive). `C=CC[C@@H](Cc1ccc(F)cc1)C(=O)OC[C@H]1CCCN1C(=O)[C@H](CC=C)CC(=O)N(CCO)Cc1ccccc1` was tested, and the inhibition was 24.4% (inactive). With `COc1ccccc1CNC(=O)c1ccc(Cl)c(S(=O)(=O)N2CCCC2)c1` the inhibition was -20% (inactive). With `O=C1C=C(c2ccc(Cl)cc2)C(=O)N1Nc1ccccc1` the inhibition was 53.2% (active). `COc1cccc(-c2sc3ccc(OC)cc3c2-c2ccc(OCCN3CCCCC3)cc2)c1` was tested, and the inhibition was 29.6% (inactive). `O=C(/C=C(O)/C=C/c1ccc(O)cc1)/C=C/c1ccc(O)cc1` was tested, and the inhibition was 88% (active). For `COc1ccc(NC(=O)C2CCCN(S(=O)(=O)c3cccc4cccnc34)C2)cc1` (stereo unspecified), the inhibition was -34.5% (inactive). In the case of `O=C(Nc1cc(S(=O)(=O)N2CCOCC2)ccc1N1CCOCC1)c1c(F)cccc1Cl`, the inhibition is reported as -20% (inactive). With `O=C(CN1C(=O)NC2(CCCCCC2)C1=O)NCc1ccc(F)cc1` the inhibition was -10.3% (inactive). In the case of `S=C(NCC1COc2ccccc2O1)Nc1ccc(Br)cc1` (stereo unspecified), the inhibition is reported as 15.9% (inactive). `CCC(=O)N1CCN(c2ccccc2NC(=O)COc2cccc(C)c2C)CC1` was tested, and the inhibition was -25.6% (inactive). In the case of `NCCN1CCN2C(=O)CN(C(=O)c3ccccc3)CC12` (stereo unspecified), the inhibition is reported as 3.19% (inactive). With `CCOC(=O)Cn1c(=O)oc2cc(S(=O)(=O)N(C)Cc3ccco3)ccc21` the inhibition was -12% (inactive). `COCCn1c(C)cc(C(=O)CN2c3cccc4cccc(c34)S2(=O)=O)c1C` was tested, and the inhibition was -15.1% (inactive). In the case of `COc1ccc(Nc2oc(-c3ccccc3Cl)nc2C#N)cc1`, the inhibition is reported as -16.2% (inactive). In the case of `Cc1cc(C(=O)NC2CCCc3c2cnn3-c2cccc(C)c2C)c(C)o1` (stereo unspecified), the inhibition is reported as 26.6% (inactive). `CC(NC(=O)COC(=O)CCC(=O)c1ccc(Cl)cc1)c1ccccc1` (stereo unspecified) was tested, and the inhibition was -2.79% (inactive). For `COc1cc(OC)c(C(=O)NNC(=O)c2ccccc2-n2cccc2)cc1OC`, the inhibition was -4.23% (inactive). In the case of `CCCc1nc2c(c(=O)c3ccccc3n2C)c(=O)n1-c1cc(C)cc(C)c1`, the inhibition is reported as -30.9% (inactive). `CSc1ccc(NC(=O)/C=C/C(=O)O)cc1` was tested, and the inhibition was -13% (inactive). For `COc1cc(NS(=O)(=O)c2ccc(NC(C)=O)cc2)cc(OC)c1`, the inhibition was 9.3% (inactive). With `COc1ccc(NC(=O)C2CCCN(S(=O)(=O)c3cccc4cccnc34)C2)cc1OC` (stereo unspecified) the inhibition was -27.1% (inactive). `CC(C)(C)OC(=O)C[C@@H]1C/C=C\C[C@@H](CC(=O)N(CCO)Cc2ccccc2)C(=O)N[C@H](Cc2ccccc2)COC1=O` was tested, and the inhibition was -33.6% (inactive). In the case of `Cc1cc2nc3c(=O)n(Cc4ccccc4)c(=O)[nH]c3nc2cc1N`, the inhibition is reported as 54.6% (active). In the case of `CCN(CC)S(=O)(=O)c1ccc(N2CCCC2)c(NC(=O)c2ccc([N+](=O)[O-])o2)c1`, the inhibition is reported as 25.1% (inactive). With `Cn1nccc1C(=O)NC1CCCc2c1cnn2-c1ccccc1F` (stereo unspecified) the inhibition was 8.33% (inactive). In the case of `O=C1/C(=C\c2ccsc2)NC(=S)N1c1ccccc1`, the inhibition is reported as -19.5% (inactive). `Cc1c(C(=O)Nc2cccc(S(=O)(=O)N3CCOCC3)c2)oc2ccccc12` was tested, and the inhibition was -3.24% (inactive). `CCCCn1c(N)c(N(CCOC)C(=O)c2cccc(OCc3ccccc3)c2)c(=O)[nH]c1=O` was tested, and the inhibition was -25.9% (inactive). With `CN(C)CCNC(=O)c1[nH]nc2c1CCc1ccccc1-2` the inhibition was -12% (inactive). With `N#C/C(=C1\CCCN1)c1nc(-c2ccccc2)cs1` the inhibition was 52.9% (active). With `COc1cccc(C(=O)NNC(=O)c2cccc(F)c2)c1` the inhibition was -14.5% (inactive). For `Cc1ccc(-n2[nH]c(C)c(/C=N/NC(=O)c3cccc([N+](=O)[O-])c3)c2=O)cc1C`, the inhibition was 7.53% (inactive). `CCN(CC(=O)Nc1ccccc1OC)C(=O)CC1CC2CCC1C2` (stereo unspecified) was tested, and the inhibition was -19.5% (inactive). For `CC1(C)C[C@H]2C3=CCC4[C@@]5(C)CC[C@H](O)[C@](C)(CO)C5CC[C@@]4(C)[C@]3(C)C[C@@H](O)[C@@]2(CO)[C@@H](O)[C@@H]1O` (stereo partly specified), the inhibition was -0.97% (inactive). With `O=C(Nc1ccc(C(=O)N2CCCCC2)cc1)c1cccc([N+](=O)[O-])c1` the inhibition was 1.86% (inactive). For `CC1CCN(c2oc(-c3ccccc3F)nc2C#N)CC1`, the inhibition was -6.67% (inactive). In the case of `CCOC(=O)C1CCCN(C(=O)CSc2nnc3nc(C)cc(C)n23)C1` (stereo unspecified), the inhibition is reported as -14.2% (inactive). `CCc1ccccc1OCC(=O)Nc1ccc2c(c1)OCCO2` was tested, and the inhibition was 3.6% (inactive). With `CN(C)c1ccc(/C=C2\NC(=S)N(Cc3ccccc3)C2=O)cc1` the inhibition was 91.7% (active). With `COc1ccc(S(=O)(=O)N2CCCCCC2)cc1NC(=O)Cc1ccc(OC)c(OC)c1` the inhibition was -23.5% (inactive). For `Cc1ccc([C@@H]2CC=C(C(=O)O)[C@H](c3cccc(Cl)c3)N2S(=O)(=O)c2ccc(C)cc2)cc1`, the inhibition was 10.8% (inactive). For `CN(c1ccccc1)S(=O)(=O)c1cccc(NC(=O)Cc2c(F)cccc2Cl)c1`, the inhibition was 11.3% (inactive). In the case of `C/C=C/c1ccc(OCC(=O)NNC(=O)CN(C)S(=O)(=O)c2ccc(C)cc2)c(OC)c1`, the inhibition is reported as -47.6% (inactive). `Cc1ccc(O)c(NC(=S)NC(=O)COc2ccc(Br)cc2)c1` was tested, and the inhibition was 78.4% (active). For `C/C(N)=C(/C#N)C(=O)COC(=O)c1cc(-c2ccc(C)cc2)nc2ccccc12`, the inhibition was 47.2% (active). For `CCN(CC)S(=O)(=O)c1ccc(N(C)CCc2ccc(OC)c(OC)c2)nc1`, the inhibition was -17% (inactive). With `COc1ccc2[nH]c3c(c2c1)CCN1C(=O)C(CC(=O)NCc2cccc(C(F)(F)F)c2)C[C@H](C(=O)N2CCOCC2)[C@@]31C` (stereo partly specified) the inhibition was -21.4% (inactive). In the case of `O=C1[C@@H](c2ccccc2)[C@@H](c2ccccc2)N1c1cccnc1`, the inhibition is reported as 42.8% (inactive). With `Cc1ccc(-n2[nH]c(C)c(/C=N/N3C(=O)c4cccc5cccc(c45)C3=O)c2=O)cc1` the inhibition was -11.8% (inactive). `C/C(N)=C(/C#N)C(=O)COC(=O)c1cc(-c2ccccc2)nc2ccc(Br)cc12` was tested, and the inhibition was 5.4% (inactive).
